Holding throughout (assay): NCI-60 one-dose screen, 48 h (100 = growth as untreated, 0 = no growth, -100 = all killed)
Common to all, as to conditions: 10 µM

The subject of assay [1] is HCT-15 colon.
Assay [2] relates to HT29 colon.
The test system of assay [3] is SNB-75 CNS.
The subject of assay [4] is SNB-19 CNS.
The test system of assay [5] is PC-3 prostate.
For assay [6], the system named is SK-MEL-5 melanoma.
For assay [7], the system named is UACC-62 melanoma.
Assay [8] has as its system LOX IMVI melanoma.
Assay [9] has as its system SK-MEL-28 melanoma.
The subject of assay [10] is SK-MEL-2 melanoma.
For assay [11], the system named is SN12C renal.
Assay [12] relates to UO-31 renal.
The subject of assay [13] is TK-10 renal.
Assay [14] has as its system ACHN renal.
Assay [15] has as its system CAKI-1 renal.
For assay [16], the system named is A498 renal.
Assay [17] relates to CCRF-CEM leukemia.
In assay [18] the test system is MOLT-4 leukemia.
The subject of assay [19] is EKVX NSCLC.

Structures are written as SMILES. About 83,000 compounds went through this panel and 20% of them were active in at least one assay; those are over-represented in the sample as a whole.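 Cell lines were cultured in 96-well plates, exposed to a single compound concentration, and assessed for percent growth 48 hours later.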 Values without a mark were called inactive. Calls of active or inactive are those of the source. The calls were made as follows: active = growth percent below 10; inactive = the rest.

Turning to `O=C(O)c1ccc(CNc2ccc(C(=O)CCl)cc2)cc1`, the growth in assay [1] was 94.9%; in assay [2] it was 96.4%; in assay [3], 93.1%; in assay [4], 103%; in [5], 91.9%; in [6] it was 97.9%. The growth was 95.3% in assay [7]; 77.9% in assay [8]; 95.2% in assay [9]; 96.6% in assay [10]; 99.3% in assay [11]; 106% in assay [12]. Moreover, the growth was 104% in assay [13]; 99.3% in assay [14]; 86.7% in [15]; 61.4% in assay [16]; 48.7% in assay [17]; 87.9% in assay [18].
Turning to `O=[N+]([O-])c1ccc2c(c1)Cc1cc(I)ccc1-2`, the growth in assay [1] is 108%; in assay [2], 91.6%; in assay [3], 106%; in assay [4], 109%; in assay [5], 101%; in assay [6], 97.1%. For the same molecule, the growth is 108% in assay [7]; 116% in assay [8]; 111% in [9]; 109% in [10]; 84.6% in assay [19]; 107% in assay [11]. The growth in assay [12] was 91.9%; in assay [13] it was 118%; in assay [14], 110%; in assay [15], 102%; in assay [16] it was 102%; in assay [17] it was 96.8%. Also, in assay [18], the growth is 91.8%.
As to `CC(C)C[C@H](NC(=O)Cn1ccc2ccccc2c1=O)B(O)O`, the growth in [1] was 57.9%; in [2] it was 44.7%; in assay [3], 96.8%; in [4], 76.8%; in assay [5] it was 86.9%; in [6], 37.9%. Besides, the growth was 49.8% in assay [7]; 50.6% in assay [8]; 48.7% in assay [9]; 63.5% in assay [10]; 75.8% in [11]; 50.6% in [12]. Also, the growth is 11.7% in [13]; 29.1% in [14]; 40.6% in assay [15]; 30.1% in assay [16]; 15.2% in assay [17]; 9.94% (active) in [18].
For `Cc1ccc2nc3[nH]c(=O)[nH]c(=O)c3c(N)c2c1`, the growth in assay [1] is 84%; in assay [2], 83.3%; in assay [3], 90%; in [4], 86.2%; in assay [5], 85.6%; in [6], 84%. Besides, the growth in [7] was 47.3%; in assay [8] it was 75.2%; in assay [9], 98.3%; in [10], 98%; in assay [19] it was 59.9%; in [11], 72.6%. Also, the growth is 54.9% in assay [12]; 78.2% in assay [13]; 60.2% in assay [14]; 58% in assay [15]; 115% in [16]; 77.7% in assay [17]. Further, the growth in assay [18] is 86.6%.
In the case of `S=C(Cc1ccc(-c2ccccc2)cc1)N1CCOCC1`, the growth in assay [1] was 104%; in assay [2] it was 103%; in [3] it was 83.1%; in [4] it was 110%; in assay [5] it was 76.7%; in [6] it was 92.9%. The growth in assay [7] was 87.2%; in [8], 92%; in [9], 106%; in assay [10] it was 88.5%; in assay [19], 95.4%; in [11], 99.8%. The growth in [12] is 83.9%; in assay [14] it was 98.4%; in assay [15], 90.4%; in [16], 82%; in [17], 91.8%; in assay [18] it was 99.7%.
As for `FC(F)(F)c1ccc(-c2cnc(Cl)nc2NCc2cc(C(F)(F)F)cc(C(F)(F)F)c2)cc1`, the growth in assay [1] is 8.09% (active); in assay [2], 21.3%; in [3], 27.2%; in assay [4] it was 14.8%; in [5], 4.94% (active); in assay [6], 77.3%. In addition, the growth in assay [7] is 6.65% (active); in assay [8] it was -8.46% (active); in assay [9], 46%; in assay [10], -21.6% (active); in assay [11], 12.4%; in assay [12], -9.98% (active). Besides, the growth in [13] was 21.8%; in assay [14], 2.83% (active); in assay [15] it was 1.18% (active); in [16], -4.04% (active); in assay [17], 18.8%; in [18], 21.1%.
On to `Nc1ccn([C@@H]2O[C@H](COP(=O)(O)O[C@@H]3C[C@H](n4cc(F)c(=O)[nH]c4=O)O[C@@H]3COP(=O)(O)O[C@@H]3C[C@H](n4cc(F)c(=O)[nH]c4=O)O[C@@H]3COP(=O)(O)O[C@@H]3C[C@H](n4cc(F)c(=O)[nH]c4=O)O[C@@H]3COP(=O)(O)O[C@@H]3C[C@H](n4cc(F)c(=O)[nH]c4=O)O[C@@H]3COP(=O)(O)O[C@@H]3C[C@H](n4cc(F)c(=O)[nH]c4=O)O[C@@H]3COP(=O)(O)O[C@@H]3C[C@H](n4cc(F)c(=O)[nH]c4=O)O[C@@H]3COP(=O)(O)O[C@@H]3C[C@H](n4cc(F)c(=O)[nH]c4=O)O[C@@H]3COP(=O)(O)O[C@@H]3C[C@H](n4cc(F)c(=O)[nH]c4=O)O[C@@H]3COP(=O)(O)O[C@@H]3C[C@H](n4cc(F)c(=O)[nH]c4=O)O[C@@H]3COP(=O)(O)O[C@@H]3C[C@H](n4cc(F)c(=O)[nH]c4=O)O[C@@H]3COP(=O)(O)OCCOCCOCCOCCOCCOCCO)[C@H](O)C2O)c(=O)n1` (stereo not given in full), for which the growth is 44.6% in [1]; 47.1% in assay [2]; 86.3% in assay [3]; 56.6% in assay [4]; 56.1% in [5]; 2.12% (active) in [6]. Moreover, the growth in assay [7] is 25.6%; in assay [8], 25.2%; in assay [9], 52.3%; in assay [10], 60.2%; in assay [19], 52%; in [12] it was 13.5%. The growth was 11.7% in [14]; 26.7% in assay [15]; 46.5% in assay [16]; 21.4% in assay [17]; 26.8% in [18].
Regarding `CCCCOCCOCCOCc1cc2c(cc1Br)OCO2`, the growth was 97.1% in assay [1]; 92.6% in assay [2]; 99.7% in [3]; 106% in assay [4]; 93.2% in assay [5]; 97.8% in [6]. Further, the growth in assay [7] is 89.9%; in assay [8], 106%; in assay [9] it was 106%; in assay [10], 92%; in assay [19], 104%; in assay [12] it was 76.7%. The growth is 96.3% in assay [13]; 98.8% in assay [14]; 98.5% in [15]; -60.6% (active) in assay [16]; 99.8% in assay [17]; 92.3% in assay [18].

Source of the values: PubChem BioAssay (NCI).
